Results with a measured potency or affinity are listed apart. Results filed as inconclusive are left out. Calls of active or inactive are those of the source. The rule behind the calls is not given here.
Test: general cell-killing toxicity readout – plate reader, dry powder samples, cytotoxicity control for PAX8 inhibitor project, dose response (AID 743021)
Settings: cell line, non-specific cytotoxicity counter-screen; series mostly up to 35 µM

Q: For COc1ccc2c3c([nH]c2c1)[C@H](CO)N(C(=O)Nc1cccc(F)c1)CC31CCN(S(=O)(=O)c2cccc(C)c2)CC1, which outcome is on record?
A: inactive

Q: With COc1ccc(-c2ccc3c(c2)[C@@H]2[C@@H](CCN2S(=O)(=O)c2ccc(OC)cc2)[C@@H](CO)N3C)cc1 as the compound, how does the outcome read?
A: inactive

Q: With C[C@@H]1CN([C@H](C)CO)C(=O)c2cc(NC(=O)Nc3ccccc3)ccc2O[C@@H](C)CCCCO[C@@H]1CN(C)CC1CCCCC1 as the compound, how does the outcome read?
A: inactive

Q: Which outcome does the source give for C[C@@H]1CN([C@H](C)CO)C(=O)CCCn2cc(nn2)CO[C@H]1CN(C)C(=O)Nc1ccc(-c2cccs2)cc1 here?
A: inactive

Q: With C[C@H](CO)N1C[C@H](C)[C@H](CN(C)S(=O)(=O)c2ccc(Cl)cc2)OCCCC[C@H](C)Oc2ccc(NS(=O)(=O)c3ccc(Cl)cc3)cc2C1=O as the compound, how does the outcome read?
A: inactive

Q: With C[C@H]1CCCCO[C@H](CN(C)Cc2ccc(C(F)(F)F)cc2)[C@@H](C)CN([C@@H](C)CO)C(=O)c2cc(NS(=O)(=O)c3ccc(F)cc3)ccc2O1 as the compound, how does the outcome read?
A: inactive

Q: For Cc1cccc(S(=O)(=O)N2CC[C@@H]3[C@H](CO)N(C)c4ccc(-c5ccc(C#N)cc5)cc4[C@@H]32)c1, which outcome is on record?
A: inactive

Q: With C[C@@H]1CCCCO[C@@H](CN(C)C(=O)c2ccccc2)[C@H](C)CN([C@H](C)CO)C(=O)c2cc(NC(=O)Nc3ccc(C(F)(F)F)cc3)ccc2O1 as the compound, how does the outcome read?
A: inactive

Q: For C[C@H]1CN([C@@H](C)CO)S(=O)(=O)c2ccc(C#Cc3ccc(F)cc3)cc2O[C@@H]1CN(C)C(=O)NC1CCCCC1, which outcome is on record?
A: inactive

Q: With C[C@@H]1CCCCO[C@H](CN(C)Cc2ccccc2)[C@@H](C)CN([C@@H](C)CO)C(=O)c2cc(NC(=O)Nc3ccc(C(F)(F)F)cc3)ccc2O1 as the compound, how does the outcome read?
A: inactive

Q: With O=C(Nc1ccc(C(F)(F)F)cc1)Nc1ccc2c(c1)[C@@H]1C[C@H](CC(=O)N3CCc4ccccc4C3)O[C@H](CO)[C@@H]1O2 as the compound, how does the outcome read?
A: inactive

Q: Which outcome does the source give for CC(C)NC(=O)N(C)C[C@H]1OCCCC[C@@H](C)Oc2ccc(NC(=O)Nc3ccc(C(F)(F)F)cc3)cc2C(=O)N([C@@H](C)CO)C[C@H]1C here?
A: inactive

Q: With COc1cccc(C#Cc2ccc3c(c2)O[C@@H](CN(C)C(=O)c2ccccn2)[C@H](C)CN([C@@H](C)CO)S3(=O)=O)c1 as the compound, how does the outcome read?
A: inactive

Q: Which outcome does the source give for C[C@@H]1CCCCO[C@@H](CN(C)C(=O)Nc2ccc(C(F)(F)F)cc2)[C@H](C)CN([C@H](C)CO)C(=O)c2cc(NS(=O)(=O)c3ccc(Cl)cc3)ccc2O1 here?
A: inactive

Q: With C[C@@H]1CCCCO[C@@H](CN(C)S(=O)(=O)c2ccc(F)cc2)[C@H](C)CN([C@H](C)CO)C(=O)c2cc(NS(=O)(=O)c3ccc(Cl)cc3)ccc2O1 as the compound, how does the outcome read?
A: inactive

Q: With CC(C)CC1NC(=S)N(Cc2ccccc2)C1=O (stereo unspecified) as the compound, how does the outcome read?
A: inactive

Q: With CC(C)CC#Cc1ccc2c(c1)O[C@H](CN(C)S(=O)(=O)c1ccc(F)cc1)[C@@H](C)CN([C@@H](C)CO)S2(=O)=O as the compound, how does the outcome read?
A: inactive

Q: Which outcome does the source give for C[C@@H]1CCCCO[C@H](CN(C)CC2CCCCC2)[C@H](C)CN([C@@H](C)CO)C(=O)c2cc(NC(=O)Nc3ccccc3)ccc2O1 here?
A: inactive

Q: For C[C@H]1CCCCO[C@H](CN(C)Cc2ccc(C(F)(F)F)cc2)[C@@H](C)CN([C@@H](C)CO)C(=O)c2cc(NS(=O)(=O)c3cccs3)ccc2O1, which outcome is on record?
A: inactive

Q: For C[C@@H]1CCCCO[C@H](CN(C)C(=O)Nc2ccc(C(F)(F)F)cc2)[C@@H](C)CN([C@@H](C)CO)C(=O)c2cc(NC(=O)Nc3ccc(C(F)(F)F)cc3)ccc2O1, which outcome is on record?
A: inactive

Q: Which outcome does the source give for COc1cccc(S(=O)(=O)N2CCCCN3[C@@H](CO)[C@@H](c4ccc(C#CCC(C)C)cc4)[C@@H]3C2)c1 here?
A: inactive

Q: With C[C@H]1CCCCO[C@@H](CN(C)Cc2ccc3c(c2)OCO3)[C@@H](C)CN([C@@H](C)CO)C(=O)c2cc(NC(=O)Nc3ccc(F)cc3)ccc2O1 as the compound, how does the outcome read?
A: inactive

Q: For Cc1ccc(S(=O)(=O)Nc2ccc3c(c2)C(=O)N([C@H](C)CO)C[C@@H](C)[C@H](CN(C)Cc2ccc(Cl)c(Cl)c2)OCCCC[C@H](C)O3)cc1, which outcome is on record?
A: inactive

Q: Which outcome does the source give for C[C@@H]1CN([C@H](C)CO)S(=O)(=O)c2ccc(-c3ccc(C#N)cc3)cc2O[C@@H]1CN(C)Cc1cccc(F)c1 here?
A: inactive

Q: Which outcome does the source give for C[C@H]1CN([C@@H](C)CO)C(=O)Cc2cc(NC(=O)NC3CCCCC3)ccc2O[C@H]1CN(C)Cc1ccc(-c2ccccc2)cc1 here?
A: inactive

Q: Which outcome does the source give for O=C(Nc1ccc(F)cc1)N1CC(=O)N2[C@@H](CO)[C@@H](c3ccc(C#Cc4ccc(F)cc4)cc3)[C@@H]2C1 here?
A: inactive
